Test results from PubChem BioAssay (EPA / NIEHS).
The source made the active and inactive calls. The calls were made as follows: active = hit-call score of the fitted dose curve at least 0.9, where 1 is the maximum; inactive = score below 0.9.

Columns and labels:
[1] = ATG_CRE_CIS: Attagene CIS-FACTORIAL HepG2 Assay for human cAMP Responsive Element (CRE) binding protein 3 (AID 2282926); conditions: HepG2 CRE cis-reporter, Attagene multiplexed mRNA; actives raise or lower the signal
In short: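 Endogenous CRE-binding activity in HepG2 is reported through a cis-regulated transfected reporter. Following a day of exposure, mRNA levels are determined by reverse transcription PCR and fluorescent fragment analysis; fits run in both directions versus DMSO.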

[2] = target: CCAAT/enhancer-binding protein beta (Homo sapiens) (UniProt P17676); experiment: ATG_C_EBP_CIS: Attagene CIS-FACTORIAL HepG2 Assay for human CCAAT/Enhancer Binding Protein (C/EBP) beta (AID 2282927); conditions: HepG2 Attagene cis-factorial transcription factor reporter; actives raise or lower the signal
In short: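 Transiently transfected HepG2 (MRTU library, endogenous TF-driven promoters); 24 h dosing; total RNA → oligo(dT) RT → PCR → 6-FAM primer extension → HpaI digest → CE; fit bidirectionally vs DMSO.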

[3] = ATG_CMV_CIS: Attagene CIS-FACTORIAL HepG2 Assay for human CMV (Internal Marker) (AID 2282928); conditions: HepG2 CMV promoter reporter, transcription factor profiling; actives raise or lower the signal;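 also: endpoint acts as a background internal control marker rather than a target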
In short: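 Endogenous transcription factor activity read in HepG2 via transfected cis-promoter reporter units. After 24 h dosing, reporter mRNA measured by RT-PCR/capillary electrophoresis; gain or loss of signal fit relative to DMSO.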

[4] = ATG_DR4_LXR_CIS: Attagene CIS-FACTORIAL HepG2 Assay for human Liver X Receptor (LXR), DR4 submotif (AID 2282929); conditions: HepG2 Attagene DR4 cis-reporter, mRNA transcription; actives raise or lower the signal
In short: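 HepG2, transient MRTU transfection, cis-element (DR4) promoter; 24 h compound exposure; total RNA → oligo(dT) RT → PCR → 6-FAM primer extension → HpaI cut → CE. Gain/loss vs DMSO, bidirectional fit.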

[5] = target: Aryl hydrocarbon receptor (Homo sapiens) (UniProt P35869); experiment: ATG_Ahr_CIS: Attagene CIS-FACTORIAL HepG2 Assay for human Aryl Hydrocarbon Receptor (Ahr) (AID 2282930); conditions: HepG2 AhR cis-factorial reporter transcription; actives raise or lower the signal
In short: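 Read-out: reporter mRNA quantified by RT-PCR with fluorescent primer extension and capillary electrophoresis. Human HepG2 liver cells carried transfected cis-promoter reporter units and were exposed to chemical for 24 h; gain or loss fitted relative to DMSO.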

[6] = ATG_AP_1_CIS: Attagene CIS-FACTORIAL HepG2 Assay for human Activator Protein 1 (AP-1) (AID 2282931); conditions: HepG2 Attagene cis-factorial AP-1 reporter mRNA; actives raise or lower the signal
In short: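 Transient MRTU transfection of HepG2 → 24 h chemical treatment → RNA isolation, RT-PCR, 6-FAM labelling, HpaI digest → capillary electrophoresis. Fit: bidirectional, DMSO negative control.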

[7] = ATG_AP_2_CIS: Attagene CIS-FACTORIAL HepG2 Assay for human Activator Protein 2 (AP-2) (AID 2282932); conditions: HepG2 AP-2 cis-reporter, Attagene transcription factor profiling; actives raise or lower the signal
In short: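 Multiplexed mRNA reporter assay in HepG2: cis-regulated units report endogenous factor activity after 24 h treatment. Fluorescence from capillary electrophoresis of RT-PCR products gives the signal, with DMSO as baseline.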

[8] = ATG_BRE_CIS: Attagene CIS-FACTORIAL HepG2 Assay for human Bone Morphogenetic Protein (BMP) Response Element (BRE) (AID 2282933); conditions: HepG2 BMP response element reporter, Attagene transcription factor profiling; actives raise or lower the signal
In short: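 HepG2 cells transiently transfected with multiplexed cis-element reporter units were dosed with chemical for 24 h. Reporter mRNA was measured by RT-PCR with fluorescent labelling, HpaI digestion and capillary electrophoresis; bidirectional fitting relative to DMSO.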

[9] = target: Retinoic acid receptor alpha (Homo sapiens) (UniProt P10276); experiment: ATG_DR5_RAR_CIS: Attagene CIS-FACTORIAL HepG2 Assay for human Retinoic Acid Receptor Alpha (RARE), DR5 submotif (AID 2282934); conditions: HepG2 Attagene cis-factorial RARE DR5 reporter, mRNA; actives raise or lower the signal;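 as to AC50: reporter responds to endogenous RAR alpha beta and gamma in HepG2 not RARA alone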
In short: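 Read-out: DR5-driven reporter transcript measured by RT-PCR, 6-FAM primer extension, HpaI digest and capillary electrophoresis. Human HepG2 liver cells carry transiently transfected cis-element reporter constructs; dosing lasts 24 h. Gain or loss of signal fitted against DMSO baseline.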

[10] = target: Transcription factor E2F1 (Homo sapiens) (UniProt Q01094); experiment: ATG_E2F_CIS: Attagene CIS-FACTORIAL HepG2 Assay for human E2F Transcription Factor 1 (AID 2282935); conditions: HepG2 Attagene cis-reporter, E2F reporter RNA transcripts; actives raise or lower the signal
In short: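 Measures reporter transcript levels via RT-PCR with capillary electrophoresis detection in HepG2 cells harboring cis-regulated reporter units; 24 h post-dose; bidirectional curve fitting with DMSO as baseline.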

[11] = ATG_E_Box_CIS: Attagene CIS-FACTORIAL HepG2 Assay for human Enhancer Box (E-box) (AID 2282936); conditions: HepG2 E-box cis-reporter transcription, actives raise or lower the signal
In short: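 First, HepG2 cells receive multiple cis-regulated reporter constructs by transient transfection. Next, chemicals are applied for 24 h. Finally, reporter mRNA is quantified via RT-PCR and capillary electrophoresis, with DMSO as baseline.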

[12] = ATG_M_61_CIS: Attagene CIS-FACTORIAL HepG2 Assay for M61 Transcription Factor (Internal Marker) (AID 2282937); conditions: HepG2 Attagene CIS-FACTORIAL M61 internal marker reporter; actives raise or lower the signal
In short: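 Human liver HepG2, transient MRTU transfection (cis promoter elements), 24 h compound. Total RNA → oligo(dT) RT → PCR → FAM label → HpaI → CE. Internal background marker; bidirectional fitting, DMSO = baseline.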

[13] = ATG_EGR_CIS: Attagene CIS-FACTORIAL HepG2 Assay for human Early Growth Response 1 (EGR1) (AID 2282938); conditions: HepG2 Attagene CIS-FACTORIAL EGR reporter mRNA; actives raise or lower the signal
In short: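 Transient transfection of human HepG2 with multiple cis-regulated reporter units, chemical exposure 24 h, total RNA isolated. Reverse transcription, PCR, fluorescent labelling and capillary electrophoresis quantify reporter transcripts; activity fitted bidirectionally against DMSO.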

[14] = ATG_Ets_CIS: Attagene CIS-FACTORIAL HepG2 Assay for human Erythroblast Transformation Specific (ETS) (AID 2282941); conditions: HepG2 ETS cis-reporter transcription, actives raise or lower the signal
In short: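 Steps: transfect HepG2 with multiple reporter units; treat compound 24 h; isolate RNA, DNase-treat, reverse-transcribe; PCR-amplify, label with 6-FAM, digest with HpaI; separate by capillary electrophoresis. Activity fitted both directions versus DMSO.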

[15] = target: Hepatocyte nuclear factor 3-beta (Homo sapiens) (UniProt Q9Y261); experiment: ATG_FoxA2_CIS: Attagene CIS-FACTORIAL HepG2 Assay for human Forkhead box A2 (FOXA2) (AID 2282942); conditions: HepG2 cis-reporter transcription factor activity, 24 h; actives raise or lower the signal
In short: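 Transient MRTU transfection of HepG2 liver cells; 24 h treatment; total RNA → oligo(dT) RT → PCR → FAM primer extension → HpaI cut → CE. Bidirectional fit vs DMSO.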

[16] = ATG_FoxO_CIS: Attagene CIS-FACTORIAL HepG2 Assay for human Forkhead box O (FoxO) (AID 2282943); conditions: HepG2 Attagene cis-reporter, FoxO element, mRNA; actives raise or lower the signal
In short: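 Read-out: fluorescence of 6-FAM-labelled reporter cDNA fragments resolved by capillary electrophoresis. Transiently transfected HepG2 cells were dosed for 24 h; activity fitted in both directions relative to DMSO controls.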

[17] = ATG_GATA_CIS: Attagene CIS-FACTORIAL HepG2 Assay for human GATA Binding Protein (AID 2282944); conditions: HepG2 GATA cis-element reporter, Attagene multiplex mRNA; actives raise or lower the signal
In short: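 HepG2 cells transiently transfected with multiplexed cis-element reporter units reflecting endogenous transcription factor activity; reporter mRNA measured after 24 h dosing by RT-PCR, 6-FAM labeling, HpaI digestion and capillary electrophoresis. Bidirectional fitting versus DMSO baseline.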

[18] = ATG_GLI_CIS: Attagene CIS-FACTORIAL HepG2 Assay for human Zinc Finger Protein GLI1 (AID 2282945); conditions: HepG2, Attagene cis-factorial reporter mRNA, GLI element; actives raise or lower the signal
In short: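 Transiently transfected HepG2 cells report endogenous transcription factor activity via cis-element-driven reporter units. After 24 h compound exposure, reporter mRNA was measured by RT-PCR with capillary electrophoresis; bidirectional fitting against DMSO baseline.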

[19] = ATG_M_19_CIS: Attagene CIS-FACTORIAL HepG2 Assay for M19 Transcription Factor (Internal Marker) (AID 2282939); conditions: HepG2 Attagene CIS-FACTORIAL M19 internal marker reporter; actives raise or lower the signal
In short: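 HepG2 cells transiently transfected with cis-regulated multiple reporter transcription units were dosed for 24 h; reporter mRNA was quantified by RT-PCR, 6-FAM primer-extension labelling, HpaI digestion and capillary electrophoresis, with bidirectional fitting against DMSO baseline.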

Chain of Transcription factor E2F1 (Homo sapiens) (Q01094 whole entry, looked up): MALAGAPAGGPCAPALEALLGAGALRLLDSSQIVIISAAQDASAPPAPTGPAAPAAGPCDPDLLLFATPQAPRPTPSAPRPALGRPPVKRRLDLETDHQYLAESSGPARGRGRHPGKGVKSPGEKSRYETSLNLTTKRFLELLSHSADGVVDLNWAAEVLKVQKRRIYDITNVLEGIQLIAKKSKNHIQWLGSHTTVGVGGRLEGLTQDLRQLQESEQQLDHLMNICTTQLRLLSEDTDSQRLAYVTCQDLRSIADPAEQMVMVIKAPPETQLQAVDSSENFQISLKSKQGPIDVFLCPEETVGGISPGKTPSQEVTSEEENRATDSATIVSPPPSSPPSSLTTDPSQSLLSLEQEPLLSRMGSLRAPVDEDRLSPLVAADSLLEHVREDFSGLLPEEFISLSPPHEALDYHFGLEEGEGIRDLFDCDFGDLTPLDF
Chain of Aryl hydrocarbon receptor (Homo sapiens) (P35869 whole entry, looked up): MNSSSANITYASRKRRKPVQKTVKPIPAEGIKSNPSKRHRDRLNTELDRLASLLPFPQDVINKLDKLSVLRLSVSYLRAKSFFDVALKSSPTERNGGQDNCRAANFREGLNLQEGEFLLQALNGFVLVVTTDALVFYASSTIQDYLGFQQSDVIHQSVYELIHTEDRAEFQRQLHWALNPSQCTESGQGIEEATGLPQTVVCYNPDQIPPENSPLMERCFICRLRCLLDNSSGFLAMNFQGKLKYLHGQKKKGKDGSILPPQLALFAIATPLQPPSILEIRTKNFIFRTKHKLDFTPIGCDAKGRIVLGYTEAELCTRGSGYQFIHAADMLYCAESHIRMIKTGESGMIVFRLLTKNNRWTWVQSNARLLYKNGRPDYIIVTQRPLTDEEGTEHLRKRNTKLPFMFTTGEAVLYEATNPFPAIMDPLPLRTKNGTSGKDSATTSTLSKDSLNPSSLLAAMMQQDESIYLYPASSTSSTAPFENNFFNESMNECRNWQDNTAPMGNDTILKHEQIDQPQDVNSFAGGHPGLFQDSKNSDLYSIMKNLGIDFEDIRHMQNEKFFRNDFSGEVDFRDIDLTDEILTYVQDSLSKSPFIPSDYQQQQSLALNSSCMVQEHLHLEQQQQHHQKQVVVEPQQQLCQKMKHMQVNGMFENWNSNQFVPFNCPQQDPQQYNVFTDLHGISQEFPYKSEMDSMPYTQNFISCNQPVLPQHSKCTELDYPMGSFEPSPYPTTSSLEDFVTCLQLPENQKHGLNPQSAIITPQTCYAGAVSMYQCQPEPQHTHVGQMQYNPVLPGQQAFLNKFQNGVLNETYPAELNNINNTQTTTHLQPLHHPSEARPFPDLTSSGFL
Chain of Hepatocyte nuclear factor 3-beta (Homo sapiens) (Q9Y261 whole entry, looked up): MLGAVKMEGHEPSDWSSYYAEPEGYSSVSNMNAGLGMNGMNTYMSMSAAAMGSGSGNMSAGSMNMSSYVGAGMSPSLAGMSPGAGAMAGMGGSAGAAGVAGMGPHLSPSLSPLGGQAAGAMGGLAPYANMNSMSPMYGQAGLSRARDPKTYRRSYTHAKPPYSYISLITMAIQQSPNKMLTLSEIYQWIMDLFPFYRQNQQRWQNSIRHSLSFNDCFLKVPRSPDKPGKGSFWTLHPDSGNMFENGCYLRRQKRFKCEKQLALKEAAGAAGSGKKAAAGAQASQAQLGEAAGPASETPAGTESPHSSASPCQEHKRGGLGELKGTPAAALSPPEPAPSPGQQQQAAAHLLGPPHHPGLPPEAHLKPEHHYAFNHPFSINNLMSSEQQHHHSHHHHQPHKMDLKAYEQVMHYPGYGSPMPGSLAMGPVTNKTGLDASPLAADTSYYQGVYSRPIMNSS
Chain of CCAAT/enhancer-binding protein beta (Homo sapiens) (P17676 whole entry, looked up): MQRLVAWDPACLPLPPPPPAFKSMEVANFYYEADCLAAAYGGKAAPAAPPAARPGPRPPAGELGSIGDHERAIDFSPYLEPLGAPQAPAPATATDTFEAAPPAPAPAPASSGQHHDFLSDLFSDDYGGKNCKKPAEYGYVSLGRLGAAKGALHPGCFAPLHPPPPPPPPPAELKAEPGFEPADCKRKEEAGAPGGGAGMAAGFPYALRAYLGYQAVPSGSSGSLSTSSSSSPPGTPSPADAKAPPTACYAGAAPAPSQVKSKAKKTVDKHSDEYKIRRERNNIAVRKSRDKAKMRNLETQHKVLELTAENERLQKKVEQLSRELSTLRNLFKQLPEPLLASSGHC
Chain of Retinoic acid receptor alpha (Homo sapiens) (P10276 whole entry, looked up): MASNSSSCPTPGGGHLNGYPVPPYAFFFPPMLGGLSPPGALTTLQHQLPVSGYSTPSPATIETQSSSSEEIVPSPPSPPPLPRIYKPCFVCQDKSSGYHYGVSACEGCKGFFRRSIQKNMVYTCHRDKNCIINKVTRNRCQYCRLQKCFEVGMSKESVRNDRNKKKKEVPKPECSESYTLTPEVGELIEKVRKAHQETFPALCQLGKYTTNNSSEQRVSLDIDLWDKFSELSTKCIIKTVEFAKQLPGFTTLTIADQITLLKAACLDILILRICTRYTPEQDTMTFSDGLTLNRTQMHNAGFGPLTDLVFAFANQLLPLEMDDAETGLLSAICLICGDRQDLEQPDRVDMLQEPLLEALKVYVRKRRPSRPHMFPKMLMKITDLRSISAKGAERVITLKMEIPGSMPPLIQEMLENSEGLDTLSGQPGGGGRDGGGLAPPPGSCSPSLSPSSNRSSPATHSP

## OCCOCCN1CCN(C2=Nc3ccccc3Sc3ccccc32)CC1
[1]
  outcome: inactive
[2]
  outcome: inactive
[3]
  AC50: 135 µM (active)
[4]
  outcome: inactive
[5]
  AC50: 113 µM (active)
[6]
  outcome: inactive
[7]
  outcome: inactive
[8]
  outcome: inactive
[9]
  outcome: inactive
[10]
  outcome: inactive
[11]
  outcome: inactive
[12]
  outcome: inactive
[13]
  outcome: inactive
[14]
  outcome: inactive
[15]
  outcome: inactive
[16]
  outcome: inactive
[17]
  outcome: inactive
[18]
  outcome: inactive

## CCOC(=O)COC(=O)c1cc(Oc2ccc(C(F)(F)F)cc2Cl)ccc1[N+](=O)[O-]
[1]
  outcome: inactive
[2]
  outcome: inactive
[3]
  outcome: inactive
[4]
  AC50: 35.5 µM (active)
[5]
  outcome: inactive
[6]
  outcome: inactive
[7]
  outcome: inactive
[8]
  outcome: inactive
[9]
  outcome: inactive
[10]
  outcome: inactive
[11]
  outcome: inactive
[12]
  outcome: inactive
[13]
  outcome: inactive
[14]
  outcome: inactive
[15]
  outcome: inactive
[16]
  outcome: inactive
[17]
  outcome: inactive
[18]
  outcome: inactive

## CCCCCCOCCOCCO
[1]
  outcome: inactive
[2]
  outcome: inactive
[3]
  outcome: inactive
[4]
  outcome: inactive
[5]
  outcome: inactive
[6]
  outcome: inactive
[7]
  outcome: inactive
[8]
  outcome: inactive
[9]
  outcome: inactive
[10]
  outcome: inactive
[11]
  outcome: inactive
[12]
  outcome: inactive
[13]
  outcome: inactive
[14]
  outcome: inactive
[16]
  outcome: inactive
[17]
  outcome: inactive
[18]
  outcome: inactive

## CCc1cc(Cc2cc(CC)cc(C(C)(C)C)c2O)c(O)c(C(C)(C)C)c1
[1]
  AC50: 19.1 µM (active)
[2]
  outcome: inactive
[3]
  outcome: inactive
[4]
  AC50: 14.8 µM (active)
[5]
  outcome: inactive
[6]
  AC50: 9.51 µM (active)
[7]
  outcome: inactive
[8]
  AC50: 4.81 µM (active)
[9]
  AC50: 2.28 µM (active)
[10]
  outcome: inactive
[11]
  outcome: inactive
[12]
  outcome: inactive
[14]
  outcome: inactive
[15]
  outcome: inactive
[17]
  outcome: inactive
[18]
  AC50: 17.1 µM (active)

## COC(=O)c1ccc(OC)cc1
[1]
  outcome: inactive
[2]
  outcome: inactive
[3]
  outcome: inactive
[4]
  outcome: inactive
[5]
  outcome: inactive
[6]
  outcome: inactive
[7]
  outcome: inactive
[8]
  outcome: inactive
[9]
  outcome: inactive
[10]
  outcome: inactive
[11]
  outcome: inactive
[13]
  outcome: inactive
[19]
  outcome: inactive
[14]
  outcome: inactive
[15]
  outcome: inactive
[16]
  outcome: inactive
[17]
  outcome: inactive
[18]
  outcome: inactive

## CCC1(C)NC(=O)NC1=O (stereo unspecified)
[1]
  outcome: inactive
[2]
  outcome: inactive
[3]
  outcome: inactive
[4]
  outcome: inactive
[5]
  outcome: inactive
[6]
  outcome: inactive
[7]
  outcome: inactive
[8]
  outcome: inactive
[9]
  outcome: inactive
[10]
  outcome: inactive
[11]
  outcome: inactive
[12]
  outcome: inactive
[13]
  outcome: inactive
[19]
  outcome: inactive
[14]
  outcome: inactive
[16]
  outcome: inactive
[17]
  outcome: inactive
[18]
  outcome: inactive

## Nc1ccn([C@H]2CS[C@@H](CO)O2)c(=O)n1
[1]
  outcome: inactive
[2]
  outcome: inactive
[3]
  outcome: inactive
[4]
  outcome: inactive
[5]
  outcome: inactive
[6]
  outcome: inactive
[7]
  outcome: inactive
[8]
  outcome: inactive
[9]
  outcome: inactive
[10]
  outcome: inactive
[11]
  outcome: inactive
[12]
  outcome: inactive
[13]
  outcome: inactive
[14]
  outcome: inactive
[15]
  outcome: inactive
[16]
  outcome: inactive
[17]
  outcome: inactive
[18]
  outcome: inactive

## O=C(c1ccccc1)C(O)c1ccccc1 (stereo unspecified)
[1]
  outcome: inactive
[2]
  outcome: inactive
[3]
  outcome: inactive
[4]
  outcome: inactive
[5]
  outcome: inactive
[6]
  outcome: inactive
[7]
  outcome: inactive
[8]
  outcome: inactive
[9]
  outcome: inactive
[10]
  outcome: inactive
[11]
  outcome: inactive
[12]
  outcome: inactive
[13]
  outcome: inactive
[19]
  outcome: inactive
[14]
  outcome: inactive
[16]
  outcome: inactive
[17]
  outcome: inactive
[18]
  outcome: inactive
